FLuc inh = Firefly luciferase inhibition profiling of diverse chemical library using quantitative high-throughput screening; Luciferin 4-monooxygenase (Photinus pyralis), P08659; purified P. pyralis luciferase, luminescence, biochemical; Potency, µM (top dose mostly 115 µM), hits mostly inhibitors; 2.5% of 76,000 active; AID 1347043, 2019; also: nearly all actives have a fitted effect of over 65% in size
Target sequence (P08659 whole entry, looked up): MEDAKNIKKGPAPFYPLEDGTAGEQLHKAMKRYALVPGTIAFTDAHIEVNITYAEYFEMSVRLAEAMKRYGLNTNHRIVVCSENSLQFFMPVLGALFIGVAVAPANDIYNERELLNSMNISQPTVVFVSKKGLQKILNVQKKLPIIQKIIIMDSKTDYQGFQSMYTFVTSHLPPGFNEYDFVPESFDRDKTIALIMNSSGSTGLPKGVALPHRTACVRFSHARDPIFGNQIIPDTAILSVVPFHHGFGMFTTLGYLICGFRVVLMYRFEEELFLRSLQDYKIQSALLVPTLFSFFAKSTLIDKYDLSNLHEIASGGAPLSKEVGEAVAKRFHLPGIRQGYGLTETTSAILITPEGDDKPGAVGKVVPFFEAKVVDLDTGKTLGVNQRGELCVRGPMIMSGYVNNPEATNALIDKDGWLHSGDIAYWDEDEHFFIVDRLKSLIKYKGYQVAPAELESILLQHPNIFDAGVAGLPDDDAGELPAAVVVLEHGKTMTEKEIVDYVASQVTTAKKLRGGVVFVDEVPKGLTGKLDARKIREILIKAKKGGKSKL
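FLuc 10nM, D-luciferin 10uM, ATP 10uM, Mg acetate 10mM, Tris acetate pH 7.5, Tween/BSA; cpd qHTS; enzyme added last; CCD luminescence.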
hNpr1 antagonist = Natriuretic polypeptide receptor (hNpr1) antagonism - Primary qHTS. HEK293 hNpr1 GloSensor cGMP, ANP-stimulated luminescence. Atrial natriuretic peptide receptor 1 (Homo sapiens), P16066. 1.6% of 76,000 active. Potency, µM (highest dose often 46.3 µM), usual class: inhibitors; calls by dose curve; also: nearly all actives have a fitted effect of over 60% in size
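HEK293 cells stably expressing human Npr1 and cGMP GloSensor pGS-40F, loaded 2 h with 2% GloSensor reagent, given compound 30 min at room temperature. Luminescence read before and 20 min after 0.1 nM hNppA.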
NIH3T3 tox = Cytotoxic Profiling in NIH 3T3 Cell Line of Diverse Libraries Using Quantitative High-Throughput Screening; AID 1345082, 2018; NIH 3T3 viability, CellTiter-Glo ATP luminescence, 48-72 h; Potency, µM (series often up to 96.7 µM), actives largely listed as inhibitors; 4.3% of 94,000 active; also: nearly all actives have a fitted effect of over 55% in size
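Cells were seeded at 400 per well, treated with pin-transferred compound, and kept 48 or 72 hr at 37 °C before CellTiter-Glo addition and luminescence imaging of cellular ATP.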
HEK293 tox = Cytotoxic Profiling in HEK 293 Cell Line of Diverse Libraries Using Quantitative High-Throughput Screening; HEK 293 viability, ATP luminescence (CellTiter-Glo), 48-72 h; Potency, µM (doses to about 115 µM), most hits filed as inhibitors; 6.6% of 94,000 active; AID 1345083, 2018; also: nearly all actives have a fitted effect of over 60% in size
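CellTiter-Glo luminescence (cellular ATP) was read after 48 or 72 hr of compound exposure at 37 degree Celsius. Cells were HEK 293 plated at 250 cells/well.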
Large screens that a line does not name were inactive; ! = not active in a repeat. The list is not random: actives were taken first. Their share in the collection is about 11%. Unless noted, calls follow the shape of the dose curve; as a rule, active = well fitted curve in the direction sought with a large enough effect; inconclusive = small, poorly fitted or top-dose-only effect, or another doubt; inactive = no such curve, though single readings can be large; an effect the other way counts as inactive or inconclusive.

O=c1cc(C2=CCOCC2)oc2c(-c3cccc4[nH]ccc34)nccc12	NIH3T3 tox inconclusive, HEK293 tox 40µM
O=C(NCc1cccc(Cl)c1)c1cnc2c(c1)N(C(=O)CCc1ccccc1)CCC2	NIH3T3 tox 100µM, HEK293 tox inconclusive
N#Cc1cccc(C(=O)NC2CCN(c3cc(-c4ccc(F)cc4)[nH]n3)CC2)c1	NIH3T3 tox inconclusive, HEK293 tox inconclusive
CCN1c2cc(C(=O)Nc3cccc(F)c3)ccc2C(=O)N2CCCCCC21 (stereo not given)	NIH3T3 tox inconclusive, HEK293 tox inconclusive
COc1ccc(NC(=O)c2ccc3c(c2)C2(CCN(C)C2)CN3CC2CC2)cc1 (stereo not given)	NIH3T3 tox 25µM, HEK293 tox 50µM
COc1ccc(NC(=O)C2CN(C3CCCCC3)C(=O)N2)cc1OC (stereo not given)	none (no result: FLuc inh, hNpr1 antagonist)
Cc1nn(-c2ccccc2)c(C)c1[C@@H]1C=C[C@@H](NCc2ccc(F)cc2)C1	FLuc inh inconclusive, NIH3T3 tox inconclusive, HEK293 tox 63.1µM
Cc1csc(NC(=O)c2nc3c(o2)CCN(Cc2c(C)noc2C)CC3)n1	FLuc inh 63.1µM, NIH3T3 tox 50.1µM
CNC(=O)c1ccc(NC(=O)c2nc(C(O)c3ccccc3F)oc2C)cc1 (stereo not given)	HEK293 tox inconclusive
CC(C)(C)CC(=O)N1CCC(O)(c2csc(CN3CCc4ccccc4C3)n2)CC1	NIH3T3 tox inconclusive, HEK293 tox 71µM
Cc1ccc(-c2nc(C(=O)N3CCN(c4cc(C)ccc4C)CC3)no2)cc1	NIH3T3 tox inconclusive, HEK293 tox inconclusive
Cn1cc(CNc2ccc(-c3nc(CCCc4ccccc4)no3)cn2)cn1	FLuc inh 39.8µM, hNpr1 antagonist inconclusive, NIH3T3 tox inconclusive, HEK293 tox inconclusive
COc1ccc(-c2ccc3ncc(Nc4ccnc(N5CCOCC5)c4)n3n2)cn1	NIH3T3 tox 22µM, HEK293 tox 28µM
CC(C)c1nc2c(c(-c3ccc(Cl)cc3)n1)CCN(Cc1ccsc1)CC2	NIH3T3 tox inconclusive, HEK293 tox 45µM (no result: FLuc inh, hNpr1 antagonist)
Cc1cccc(OCC(=O)N2CCC(c3n[nH]c(=O)n3Cc3ccc(F)cc3)CC2)c1	NIH3T3 tox 20µM
c1ccc(C2(c3ccccc3)CCCN(Cc3cscn3)C2)cc1	NIH3T3 tox inconclusive, HEK293 tox 39.8µM
Cc1ccc(CN2CCc3oc(C)c(C(=O)N4CCSCC4)c3C2)cc1	HEK293 tox inconclusive
Cc1ccc(OCCC2CCN(C(=O)CCn3nc(C)cc3C)C2)cc1 (stereo not given)	hNpr1 antagonist inconclusive, NIH3T3 tox inconclusive, HEK293 tox 50µM
O=c1cc(N2CCOCC2)oc2c(-c3cccnc3)nccc12	NIH3T3 tox 79µM
COc1ccc(F)cc1-c1ccc(CN2CCCCC2C(=O)NCc2ccc(Cl)cc2)cc1 (stereo not given)	NIH3T3 tox inconclusive, HEK293 tox 14.1µM (no result: FLuc inh, hNpr1 antagonist)
CNC(=O)c1cc(C)nc2onc(C3CCN(C(=O)c4ccc(C)cc4)C3)c12 (stereo not given)	none (no result: FLuc inh, hNpr1 antagonist)
COc1ccccc1CN1C[C@@H]2C(=O)N(Cc3ccc4c(c3)OCO4)C(=O)[C@@H]2C1	none
CC(C)(C)CN1Cc2cc3c(cc2N(CC(O)COC(C)(C)C)CCC1=O)OCO3 (stereo not given)	NIH3T3 tox inconclusive (no result: FLuc inh, hNpr1 antagonist)
O=C1CCN(C(=O)CC2CCCC2)CCCC(c2nc(-c3cccnc3)no2)CCN1 (stereo not given)	none
c1ccc(CO[C@H]2COCCN(c3nc4ccccc4s3)C2)cc1	FLuc inh inconclusive, NIH3T3 tox inconclusive, HEK293 tox 112µM
Cc1ccc(Nc2ccnc(N3CCC(NC(=O)Nc4ccc(Cl)cc4)CC3)n2)cc1	NIH3T3 tox 22µM, HEK293 tox 25µM (no result: FLuc inh, hNpr1 antagonist)
COc1cc(-c2nccc3c(=O)cc(N(C)c4ccccc4)oc23)ccn1	NIH3T3 tox 10µM, HEK293 tox inconclusive
CC(C)N1CC[C@H](c2nnc(-c3ccccc3F)o2)C1	FLuc inh 40µM
O=C(Cc1ccc(F)cc1)NC1CCCN(c2ccc3nnc(C4CC4)n3n2)C1 (stereo not given)	none (no result: FLuc inh, hNpr1 antagonist)
CC1=C[C@@H](CN2CCN(c3ccc(F)cc3)CC2)[C@H](C(C)C)C[C@H]1Cc1nnc(-c2cncn2C)o1	NIH3T3 tox inconclusive, HEK293 tox 22.4µM
COc1ccc(C(=O)NCCn2cccc2-c2nc(-c3ccccc3)no2)cc1F	none
COc1ccccc1C(=O)N1CCC2(CC1)CC(=O)Nc1ccccc1O2	HEK293 tox 44.7µM
O=C(C[C@@H]1CCNC[C@@H]1Cc1cc(CC2CCCCC2)on1)N1CCC(Cc2ccccc2)CC1	NIH3T3 tox 25µM, HEK293 tox inconclusive
O=C(NCc1ccccc1)c1cnc2n1CCN(Cc1cccs1)CC2	NIH3T3 tox 31.6µM, HEK293 tox inconclusive
O=C(C1CCCN1C(=O)c1ccc(C(F)(F)F)cc1)N1CCC(N2CCCC2=O)CC1 (stereo not given)	none (no result: FLuc inh, hNpr1 antagonist)
Cc1ccccc1-c1nccn2c(C3CN(C(=O)c4cc5ccccc5[nH]4)C3)ncc12	FLuc inh inconclusive, NIH3T3 tox 79µM, HEK293 tox 89µM
CCCC(=O)N1Cc2ccccc2CC2(CCCN(CC3CCNC3)C2)C1 (stereo not given)	HEK293 tox inconclusive (no result: FLuc inh, hNpr1 antagonist)
O=C1CCCN1CC(=O)N1CCC(C2CCN(Cc3cccc(F)c3F)CC2)C1 (stereo not given)	none
CCNCc1ccc(-c2ccc(Cl)cc2)o1	NIH3T3 tox inconclusive, HEK293 tox inconclusive
COc1ccc(C(=O)N2CCc3ccc(C(=O)NCc4ccccc4OC)cc32)cc1	NIH3T3 tox inconclusive, HEK293 tox inconclusive
O=C(NC1CCN(Cc2cccc(-c3ccc(F)cc3F)c2)CC1)c1cccc(Cl)c1	NIH3T3 tox 15.8µM, HEK293 tox 22.4µM! (no result: FLuc inh, hNpr1 antagonist)
C=CCOc1c(OC)ccc2c1CN(Cc1ccccc1)C(=O)CCN2CC(C)O (stereo not given)	NIH3T3 tox inconclusive (no result: FLuc inh, hNpr1 antagonist)
COc1ccc(-c2nc(C(C)C)nc3c2CCN(C(=O)Nc2ccc(Cl)cc2)CC3)cc1	NIH3T3 tox 35µM, HEK293 tox inconclusive
COC(=O)N1CCN(CCn2nc3n(c2=O)CCCC3)CC1	none (no result: FLuc inh, hNpr1 antagonist)
O=C(C1CCCCN1Cc1ccc(-c2ccsc2)cc1)N1CCC(Cc2ccccc2)CC1 (stereo not given)	NIH3T3 tox 35µM, HEK293 tox inconclusive (no result: FLuc inh, hNpr1 antagonist)
Cc1ccc(-c2cc(O)c3c(c2)CNCCO3)s1	FLuc inh inconclusive
CCC(CC)NC(=O)CCC1CCN(C(=O)c2ccccc2Cl)CC1	FLuc inh 40µM, HEK293 tox inconclusive
COCCNC(=O)CNC(=O)c1cccc(-c2ccc(SC)cc2)c1	HEK293 tox inconclusive (no result: FLuc inh, hNpr1 antagonist)
COCc1ccc2c(c1)c(OC(C)(C)C(=O)Nc1ccccn1)nn2CCC(C)C	NIH3T3 tox 45µM, HEK293 tox 89µM
CCC(C)NC(=O)C1CCCN(Cc2cccc(-c3ccsc3)c2)C1 (stereo not given)	NIH3T3 tox inconclusive, HEK293 tox 45µM (no result: FLuc inh, hNpr1 antagonist)
CC(=O)Nc1cc(-c2cn(C)c(=O)n3cc(CN4CC[S+](=O)([O-])CC4)nc23)ccn1	NIH3T3 tox 100µM
CC(C)(C)CC(=O)N1CCN(c2nc(-c3ccccc3)nc3c2CCC3)CC1	none
O=C(Cc1cccc(Cl)c1)N1CCCC(C(=O)N2CCC(N3Cc4cccn4C3=O)CC2)C1 (stereo not given)	none (no result: FLuc inh, hNpr1 antagonist)
CN(C)c1ccc(-c2cc(-c3ccc(=O)[nH]c3)c3cncn3c2)cc1	FLuc inh inconclusive, NIH3T3 tox inconclusive
O=C(NCCOc1ccccc1)c1nc2c(o1)CCN(Cc1cc(F)ccc1F)CC2	NIH3T3 tox inconclusive, HEK293 tox inconclusive
Oc1ccccc1CN1C[C@H](O)C[C@H]1c1nc(-c2ccc3c(c2)OCO3)no1	FLuc inh inconclusive
Cc1nn(-c2ccccc2)c2c1C(C1CC1)N(C1CCN(Cc3ccc(C#N)cc3)CC1)C2=O (stereo not given)	none (no result: FLuc inh, hNpr1 antagonist)
